The results in this text go back to PubChem BioAssay (EPA / NIEHS).

The target of experiment [1] is Estrogen receptor beta (Homo sapiens) (UniProt Q92731). As to the kind of experiment: OT_ER_ERbERb_1440: Odyssey Thera (OT) 24-hour HEK293T Protein-Complementation Assay for Estrogen Receptor-beta/-beta Homodimer (AID 2283380).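 Further: fluorescence gain from ER beta LBD homodimer complementation read by laser scanning cytometry; scored as signal increase over DMSO baseline for both agonists and antagonists.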 In outline:
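HEK293T cells stably expressing human ER-beta LBD (aa 310-547) PCA homodimer pair, dosed 24 h; formaldehyde-fixed, Draq5-stained. Readout: increase in nuclear (agonist) or nuclear plus cytoplasmic (antagonist) fluorescence intensity versus DMSO, gain-of-signal fitting.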

In experiment [2] the target is Estrogen receptor (Homo sapiens) (UniProt P03372). As to the kind of experiment: OT_ERa_GFPERaERE_0480: Odyssey Thera (OT) 8-hour HeLa Transcription Induction Assay for Estrogen Receptor (AID 2283381; active means hit-call score of the fitted dose curve at least 0.9, where 1 is the maximum; inactive means score below 0.9). The gist of the method: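 HeLa cells expressing GFP reporter under estrogen response element, imaged 8 h after dosing. GFP induction quantified by high-content fluorescence microscopy image analysis; gain of signal fitted versus DMSO.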
Estrogen receptor (Homo sapiens), sequence (P03372 whole entry, looked up): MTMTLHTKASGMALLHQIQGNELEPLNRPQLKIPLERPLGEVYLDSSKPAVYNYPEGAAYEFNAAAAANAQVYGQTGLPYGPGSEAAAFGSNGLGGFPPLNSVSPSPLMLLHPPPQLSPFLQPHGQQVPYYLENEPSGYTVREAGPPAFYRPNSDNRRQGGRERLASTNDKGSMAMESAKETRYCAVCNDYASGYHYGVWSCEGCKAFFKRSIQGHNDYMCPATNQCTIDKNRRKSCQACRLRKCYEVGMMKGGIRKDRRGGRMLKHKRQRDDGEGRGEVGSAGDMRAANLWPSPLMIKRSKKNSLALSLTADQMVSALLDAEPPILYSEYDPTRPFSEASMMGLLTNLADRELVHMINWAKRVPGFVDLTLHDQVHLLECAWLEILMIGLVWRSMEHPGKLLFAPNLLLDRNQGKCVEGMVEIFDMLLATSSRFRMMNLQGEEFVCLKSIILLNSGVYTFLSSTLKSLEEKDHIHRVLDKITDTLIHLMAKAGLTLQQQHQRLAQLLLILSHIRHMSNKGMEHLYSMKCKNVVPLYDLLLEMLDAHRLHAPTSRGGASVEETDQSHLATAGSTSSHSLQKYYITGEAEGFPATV

Experiment [3] has the same target. As to the kind of experiment: OT_ERa_GFPERaERE_0120: Odyssey Thera (OT) 2-hour HeLa Transcription Induction Assay for Estrogen Receptor (AID 2283382). The gist of the method:
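HeLa cells were dosed for 2 h, then GFP reporter induction was quantified by fluorescence microscopy with high-content image analysis. Gain of signal fitted against DMSO baseline.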

Experiment [4] deals with Bile acid receptor (Homo sapiens) (UniProt Q96RI1). As to the kind of experiment: OT_FXR_FXRSRC1_0480: Odyssey Thera (OT) 8-hour HEK293T Protein-Complementation Assay for Farnesoid X receptor/SRC-1 Co-activator (AID 2283383). The gist of the method:
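HEK293T protein-fragment complementation assay: FXR and SRC-1 coactivator are fused to reporter fragments, and their interaction restores a fluorescent reporter. Readout was taken 8 h after dosing, with gain of signal fit relative to DMSO.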

Experiment [5] shares this target. As to the kind of experiment: OT_FXR_FXRSRC1_1440: Odyssey Thera (OT) 24-hour HEK293T Protein-Complementation Assay for Farnesoid X receptor/SRC-1 Co-activator (AID 2283384). The gist of the method:
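HEK293T cells, 24 h after chemical dosing. FXR–SRC-1 coactivator interaction read as fluorescence from protein-fragment complementation of a split reporter. Gain of signal fitted against DMSO baseline.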

Experiment [6] concerns the target Retinoic acid receptor RXR-alpha (Homo sapiens) (UniProt P19793). As to the kind of experiment: OT_NURR1_NURR1RXRa_1440: Odyssey Thera (OT) 24-hour HEK293T Protein Complementation Assay for Nurr1/retinoid X receptor (RXR) (AID 2283386). The gist of the method: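 HEK293T protein-fragment complementation of Nurr1 and RXRα fused to reporter fragments; compounds 24 h. Fluorescence gain from reconstituted reporter fitted versus DMSO.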

Experiment [7] has as its target Peroxisome proliferator-activated receptor gamma (Homo sapiens) (UniProt P37231). As to the kind of experiment: OT_PPARg_PPARgSRC1_0480: Odyssey Thera (OT) 8-hour Protein-Complementation Assay for Peroxisome Proliferator-activated Receptor Gamma / SRC-1 Co-activator (AID 2283387).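 Further: nuclear to cytoplasmic split Venus YFP fluorescence ratio reporting PPARg SRC-1 interaction.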 In outline: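 Protein-fragment complementation in HEK293T: Venus YFP halves (residues 1-158, 159-239, mutated to IFP1/IFP2) fused to PPARg/SRC-1. 8 h exposure; N/C ratio at 488 nm; DMSO negative control.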

Experiment [8] shares this target. In words: OT_PPARg_PPARgSRC1_1440: Odyssey Thera (OT) 24-hour Protein-Complementation Assay for Peroxisome Proliferator-activated Receptor Gamma/ SRC-1 Co-activator (AID 2283388).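 Further: nuclear to cytoplasmic ratio of reconstituted Venus YFP fluorescence in fixed imaged cells.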 The gist of the method: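 Readout is the 488 nm N/C fluorescence ratio from fixed, Draq5-stained HEK293T cells after 24 h compound exposure. Cells carried transiently transfected PPARg and SRC-1 fused to Venus fragments, transfected 48 h before treatment.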

In experiment [9] the target is Agonist Androgen Response Element (ARE), AR (gene 367) (UniProt P10275). As to the kind of experiment: OT_AR_ARELUC_AG_1440: Odyssey Thera (OT) 24-hour CHO-K1 Luciferase Assay for Agonist Androgen Response Element (ARE) (AID 2283379). The gist of the method: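 Seed CHO-K1 cells; dose compounds for 24 h; add D-luciferin plus ATP in PBS; read luminescence. Signal increase relative to vehicle defines agonist activity, with at least 3 replicate wells per sample.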
Agonist Androgen Response Element (ARE), AR (gene 367), sequence (P10275 whole entry, looked up): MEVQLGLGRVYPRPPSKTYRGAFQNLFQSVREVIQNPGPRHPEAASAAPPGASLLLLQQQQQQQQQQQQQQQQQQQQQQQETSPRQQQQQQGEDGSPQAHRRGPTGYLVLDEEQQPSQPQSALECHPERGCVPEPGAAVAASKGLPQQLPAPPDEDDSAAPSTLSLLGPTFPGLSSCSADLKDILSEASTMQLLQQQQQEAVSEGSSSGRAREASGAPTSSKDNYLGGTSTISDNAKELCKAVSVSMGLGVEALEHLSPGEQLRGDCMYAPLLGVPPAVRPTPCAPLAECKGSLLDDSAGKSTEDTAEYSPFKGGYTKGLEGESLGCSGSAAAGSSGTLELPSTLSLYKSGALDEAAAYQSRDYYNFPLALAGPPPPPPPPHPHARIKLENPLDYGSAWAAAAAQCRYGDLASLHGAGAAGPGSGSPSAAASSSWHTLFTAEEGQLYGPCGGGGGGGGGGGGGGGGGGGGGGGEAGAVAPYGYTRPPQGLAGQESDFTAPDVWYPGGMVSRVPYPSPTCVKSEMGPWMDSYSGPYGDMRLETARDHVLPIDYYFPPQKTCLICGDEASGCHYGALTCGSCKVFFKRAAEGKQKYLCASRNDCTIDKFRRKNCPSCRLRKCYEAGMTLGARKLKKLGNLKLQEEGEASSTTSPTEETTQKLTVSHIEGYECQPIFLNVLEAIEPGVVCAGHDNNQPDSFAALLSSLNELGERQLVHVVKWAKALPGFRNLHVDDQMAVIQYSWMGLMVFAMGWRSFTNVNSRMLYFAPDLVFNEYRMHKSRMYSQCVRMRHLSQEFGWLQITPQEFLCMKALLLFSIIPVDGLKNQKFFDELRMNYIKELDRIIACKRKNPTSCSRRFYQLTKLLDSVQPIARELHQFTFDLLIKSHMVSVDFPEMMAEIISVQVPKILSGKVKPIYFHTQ

For experiment [10], the target named is Retinoic acid receptor RXR-alpha (Homo sapiens) (UniProt P19793). As to the kind of experiment: OT_NURR1_NURR1RXRa_0480: Odyssey Thera (OT) 8-hour HEK293T Protein Complementation Assay for Nurr1/retinoid X receptor (RXR) (AID 2283385). In outline: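 HEK293T cells expressing Nurr1 and RXRα fused to reporter fragments (protein-fragment complementation); fluorescence measured 8 h after dosing. Gain of signal fitted relative to DMSO.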
Retinoic acid receptor RXR-alpha (Homo sapiens), sequence (P19793 whole entry, looked up, the tested form may be a part): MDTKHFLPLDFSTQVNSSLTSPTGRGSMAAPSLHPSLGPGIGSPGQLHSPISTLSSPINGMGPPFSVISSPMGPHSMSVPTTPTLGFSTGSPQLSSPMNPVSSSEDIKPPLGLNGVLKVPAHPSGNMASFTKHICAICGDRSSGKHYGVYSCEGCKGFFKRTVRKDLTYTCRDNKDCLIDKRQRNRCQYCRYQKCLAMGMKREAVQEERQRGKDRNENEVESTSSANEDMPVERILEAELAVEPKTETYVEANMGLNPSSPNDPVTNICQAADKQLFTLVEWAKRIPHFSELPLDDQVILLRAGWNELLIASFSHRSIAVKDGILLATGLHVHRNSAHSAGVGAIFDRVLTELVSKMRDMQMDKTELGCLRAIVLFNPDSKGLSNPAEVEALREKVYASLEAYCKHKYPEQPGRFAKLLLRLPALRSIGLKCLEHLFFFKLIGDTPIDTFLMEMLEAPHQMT

Values joined by “and” are separate entries in the source; they are usually repeats but may differ in a detail not shown here. Equal values may be shown once. Records with an inconclusive call do not appear. Some compounds were tested as several samples or in several runs, with calls that do not always agree. Active and inactive are the calls of the source. How the source made its calls, unless noted: active means hit-call score of the fitted dose curve at least 0.9, where 1 is the maximum; inconclusive means response in the unintended direction; inactive means score below 0.9.

Peroxisome proliferator-activated receptor gamma (Homo sapiens), sequence (P37231 whole entry, looked up, the tested form may be a part): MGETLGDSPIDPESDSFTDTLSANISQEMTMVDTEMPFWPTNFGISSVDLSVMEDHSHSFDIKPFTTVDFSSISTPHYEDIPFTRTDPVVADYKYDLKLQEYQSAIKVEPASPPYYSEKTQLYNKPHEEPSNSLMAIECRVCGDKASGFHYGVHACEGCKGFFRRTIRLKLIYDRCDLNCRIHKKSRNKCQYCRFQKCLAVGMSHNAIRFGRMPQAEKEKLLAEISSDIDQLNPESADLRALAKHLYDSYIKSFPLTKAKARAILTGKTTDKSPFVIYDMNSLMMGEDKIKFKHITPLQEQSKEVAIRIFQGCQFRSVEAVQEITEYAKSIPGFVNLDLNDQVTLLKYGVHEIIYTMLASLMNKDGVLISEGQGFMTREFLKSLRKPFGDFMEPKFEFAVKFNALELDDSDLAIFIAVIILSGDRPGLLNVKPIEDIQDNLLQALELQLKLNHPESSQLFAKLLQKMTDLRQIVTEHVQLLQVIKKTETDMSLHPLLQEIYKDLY
Bile acid receptor (Homo sapiens), sequence (Q96RI1 whole entry, looked up, the tested form may be a part): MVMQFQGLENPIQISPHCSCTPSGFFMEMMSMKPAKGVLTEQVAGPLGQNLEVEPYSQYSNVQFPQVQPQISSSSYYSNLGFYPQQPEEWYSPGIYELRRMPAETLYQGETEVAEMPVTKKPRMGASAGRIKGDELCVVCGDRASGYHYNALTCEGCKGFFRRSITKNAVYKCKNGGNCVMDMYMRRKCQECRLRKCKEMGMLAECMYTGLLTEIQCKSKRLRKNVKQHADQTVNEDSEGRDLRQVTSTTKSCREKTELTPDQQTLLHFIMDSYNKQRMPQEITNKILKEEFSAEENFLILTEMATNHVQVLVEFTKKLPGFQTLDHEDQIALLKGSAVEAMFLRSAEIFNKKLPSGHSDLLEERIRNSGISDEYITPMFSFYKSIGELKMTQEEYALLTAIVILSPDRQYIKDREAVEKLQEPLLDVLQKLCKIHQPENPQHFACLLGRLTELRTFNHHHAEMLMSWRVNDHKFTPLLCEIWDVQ
Estrogen receptor beta (Homo sapiens), sequence (Q92731 whole entry, looked up, the tested form may be a part): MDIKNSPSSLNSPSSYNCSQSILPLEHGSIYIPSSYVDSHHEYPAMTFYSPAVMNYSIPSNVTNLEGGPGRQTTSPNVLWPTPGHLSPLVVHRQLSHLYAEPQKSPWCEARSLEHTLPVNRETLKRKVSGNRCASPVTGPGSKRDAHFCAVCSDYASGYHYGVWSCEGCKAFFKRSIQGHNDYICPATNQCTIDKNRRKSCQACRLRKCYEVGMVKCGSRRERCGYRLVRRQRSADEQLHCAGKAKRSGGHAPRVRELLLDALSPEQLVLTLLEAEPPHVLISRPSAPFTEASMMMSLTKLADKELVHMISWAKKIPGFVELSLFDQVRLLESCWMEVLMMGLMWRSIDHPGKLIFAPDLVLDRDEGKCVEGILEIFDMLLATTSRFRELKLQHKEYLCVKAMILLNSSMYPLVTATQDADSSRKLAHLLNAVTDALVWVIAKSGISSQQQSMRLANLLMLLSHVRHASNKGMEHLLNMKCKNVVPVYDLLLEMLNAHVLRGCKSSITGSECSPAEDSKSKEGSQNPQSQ

With `CC(C)c1nnc2ccc(-c3ocnc3-c3cc(F)ccc3F)cn12`, the outcome in [1], in experiment [2], in experiment [3], in [4], in experiment [5] and in experiment [6] was inactive. For the same compound, the outcome in [7] and in [8] was inactive.
In the case of `CC(C)C(=O)Nc1ccc([N+](=O)[O-])c(C(F)(F)F)c1`, the result in experiment [1], in experiment [2], in [3], in experiment [4], in experiment [7] and in experiment [8] was inactive.
Take `COc1cc2c(c(OC)c1OC)-c1ccc(OC)c(=O)cc1[C@@H](NC(C)=O)CC2`: the result in experiment [9], in experiment [1], in experiment [2], in [3], in experiment [6] and in experiment [7] was inactive. In experiment [8], the result was inactive. In addition, the AC50 (as a rule, the concentration giving half of the maximal activity seen) in experiment [4] was 0.0869 µM (active); in experiment [5] it was 0.03 µM (active); in [6], 10.6 µM (active).
On to `OCc1ccccc1`, for which the compound was called inactive in [9], in [1], in experiment [2], in experiment [3], in experiment [6] and in experiment [7]. The outcome in experiment [8] was inactive.
With `O=c1[nH]cnc2c1ncn2[C@H]1CC[C@@H](CO)O1`, the compound was classed as inactive in [2], in experiment [3], in experiment [10], in experiment [6], in experiment [7] and in [8].
For `O=S1(=O)CCCO1`, the AC50 in experiment [1] was 17.5 µM (active). Further, the compound was classed as inactive in [2], in experiment [3], in [6], in experiment [7] and in experiment [8].
For `CC1(C)C(=O)N(Cl)C(=O)N1Cl`, the compound was called inactive in [2], in experiment [3], in experiment [6], in experiment [7] and in experiment [8].
For `CCCCCOC(C)=O`, the call in experiment [2], in experiment [3], in [6], in experiment [7] and in [8] was inactive.
As for `CCCCCCOC(=O)CC(CC(=O)OCCCCCC)(OC(=O)CCC)C(=O)OCCCCCC`, the outcome in [1], in experiment [2], in experiment [3], in experiment [7] and in experiment [8] was inactive.
With `CC[C@H](C)C(=O)O[C@H]1C[C@H](O)C=C2C=C[C@H](C)[C@H](CC[C@@H](O)C[C@@H](O)CC(=O)O)[C@H]21`, the result in [1], in [2], in [3], in experiment [10], in [6] and in experiment [7] was inactive. For the same compound, in experiment [8], the outcome was inactive.
Take `CCCc1ccccc1`: the outcome in [1], in [2], in experiment [3], in [6], in [7] and in experiment [8] was inactive.
`O=C(O)CO`: the outcome in experiment [1], in experiment [2], in experiment [3], in experiment [6], in experiment [7] and in experiment [8] was inactive.
Turning to `NC(=O)N1c2ccccc2C=Cc2ccccc21`, the compound was called inactive in experiment [1], in experiment [2], in experiment [3], in experiment [6], in experiment [7] and in experiment [8].
As for `C=CCc1cc(S(=O)(=O)c2ccc(O)c(CC=C)c2)ccc1O`, the compound was called inactive in experiment [1], in [2], in [3], in experiment [7] and in experiment [8].
As for `Cc1ccc(S(=O)(=O)NC(=O)NN2CCCCCC2)cc1`, the outcome in experiment [1], in experiment [2], in experiment [3], in [6], in [7] and in experiment [8] was inactive.
Take `Nc1ccn([C@@H]2O[C@H](CO)[C@@H](O)[C@@H]2O)c(=O)n1`: the outcome in experiment [2], in experiment [4], in [5], in experiment [6], in [7] and in experiment [8] was inactive. The AC50 in [3] was 62.2 µM (active).
For the compound `c1ccc(C(O[C@@H]2CCCN(CCc3ccc4c(c3)OCO4)C2)c2ccccc2)cc1`, the concentration at half-maximal activity (AC50) in [1] was 38.5 µM (active); in [6], 77.7 µM (active) and 81.9 µM (active). Moreover, the compound was called inactive in [2], in experiment [3], in experiment [7] and in experiment [8].
As for `c1ccc2ncccc2c1`, the compound was called inactive in experiment [2], in experiment [3], in experiment [10], in experiment [6], in [7] and in [8].
With `C[C@]12C=CC(=O)C=C1CC[C@H]1[C@@H]3C[C@@H](O)[C@](O)(C(=O)CO)[C@@]3(C)C[C@H](O)[C@@]12F`, the compound was called inactive in experiment [2], in experiment [3], in [6], in experiment [7] and in [8].
Turning to `CCCCCCCCN(C)C`, the outcome in [2], in experiment [3], in experiment [6], in [7] and in experiment [8] was inactive.
Turning to `CCc1ccc(O)c(C(C)(C)C)c1`, the outcome in experiment [1], in experiment [2], in [3], in experiment [7] and in experiment [8] was inactive.
In the case of `O=S(=O)(O)c1ccc(N=Nc2c(O)ccc3cc(S(=O)(=O)O)ccc23)cc1`, the compound was classed as inactive in experiment [2], in [3], in experiment [5] and in experiment [6].
Regarding `O=C(NO)C1(NS(=O)(=O)c2ccc(Oc3ccc(F)cc3)cc2)CCOCC1`, the compound was classed as inactive in experiment [1], in experiment [2], in [3], in experiment [7] and in experiment [8].
Consider `CCOC(N)=O`, for which the compound was called inactive in [2], in experiment [3], in experiment [10] and in experiment [6].
On to `C=CN1CCCC1=O`, for which the call in experiment [2], in experiment [3], in experiment [6], in experiment [7] and in experiment [8] was inactive.
As for `O=C1CN(N=Cc2ccc([N+](=O)[O-])o2)C(=O)N1`, the result in experiment [1], in [2], in experiment [3], in [7] and in experiment [8] was inactive.
For the compound `Cn1cc[nH]c1=S`, the compound was classed as inactive in [1], in experiment [2], in experiment [3], in experiment [6], in experiment [7] and in experiment [8].
Consider `OC[C@H]1O[C@@H]2O[C@H]3[C@H](O)[C@@H](O)[C@@H](O[C@H]4[C@H](O)[C@@H](O)[C@@H](O[C@H]5[C@H](O)[C@@H](O)[C@@H](O[C@H]6[C@H](O)[C@@H](O)[C@@H](O[C@H]7[C@H](O)[C@@H](O)[C@@H](O[C@H]1[C@H](O)[C@H]2O)O[C@@H]7CO)O[C@@H]6CO)O[C@@H]5CO)O[C@@H]4CO)O[C@@H]3CO`, for which the compound was classed as inactive in experiment [1], in experiment [2], in experiment [3], in [6], in experiment [7] and in [8].
In the case of `CCCCCCCC1CCC(=O)O1` (configuration not stated), the compound was called inactive in [1], in experiment [2], in [3], in [10], in experiment [7] and in experiment [8].
With `CC(=O)c1ccccc1`, the compound was classed as inactive in experiment [2], in [3], in experiment [6], in experiment [7] and in [8].
For `OCC(CO)(CO)CO`, the compound was called inactive in experiment [1], in experiment [2], in [3], in [6], in experiment [7] and in experiment [8].
With `CCCCN1C(=O)[C@@H]([C@H](O)C2CCCCC2)NC(=O)C12CCN(Cc1ccc(Oc3ccc(C(=O)O)cc3)cc1)CC2`, the compound was called inactive in experiment [1], in experiment [2], in [3], in experiment [6], in [7] and in [8].
For `COS(C)(=O)=O`, the outcome in [2], in experiment [10], in experiment [6], in [7] and in [8] was inactive.
Turning to `OCCNCCO`, the call in experiment [2], in experiment [3], in experiment [10] and in experiment [6] was inactive.
For the compound `CNC(C)=O`, the result in experiment [1], in experiment [2], in [3], in experiment [10], in experiment [6] and in [7] was inactive. Also, the compound was called inactive in experiment [8].
As to `Cn1c(=O)c2[nH]cnc2n(C)c1=O`, the compound was classed as inactive in [3], in [4], in experiment [5], in experiment [10], in experiment [6] and in experiment [7]. For the same compound, in experiment [8], the compound was classed as inactive.
Consider `CCCC(CCC)C(=O)O`, for which the call in experiment [2], in [3], in [6], in experiment [7] and in experiment [8] was inactive.
As to `OC(Cn1cncn1)(Cn1cncn1)c1ccc(F)cc1F`, the compound was classed as inactive in experiment [1], in experiment [2], in experiment [3], in [6], in experiment [7] and in experiment [8].
Take `O=C(O)c1cccc(C(=O)O)c1`: the result in experiment [2], in experiment [3], in [4], in experiment [5], in experiment [7] and in experiment [8] was inactive.
As for `OC(CCl)CCl`, the result in experiment [1], in experiment [2], in [3], in experiment [6], in experiment [7] and in [8] was inactive.
